# Experimental data as given in article PMC5540273 (PLoS ONE, 2017).
# How the values were obtained:
# Details in all cases: concentration: 1 μM,replicates: in singlicate; n = 1
# SNARK = test system: T1, SNARK
# T1 construct: gene NUAK2
# SNRK = test system: SNRK
# SRC = test system: SRC
# SRMS = test system: SRMS
# SRPK1 = test system: SRPK1
# SRPK2 = test system: SRPK2
# SRPK3 = test system: SRPK3
# STK16 = test system: STK16
# STK33 = test system: STK33
# STK35 = test system: STK35
# STK36 = test system: STK36
# STK39 = test system: STK39
# SYK = test system: SYK
# SgK110 = test system: SgK110
# TAK1 = test system: T2, TAK1
# T2 construct: gene MAP3K7
# TAOK1 = test system: TAOK1
# TAOK2 = test system: TAOK2
# TAOK3 = test system: TAOK3
# TBK1 = test system: TBK1
# TEC = test system: TEC
# 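Further: KINOMEscan kinase panel screen.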
SMILES,%Inh (SNARK),%Inh (SNRK),%Inh (SRC),%Inh (SRMS),%Inh (SRPK1),%Inh (SRPK2),%Inh (SRPK3),%Inh (STK16),%Inh (STK33),%Inh (STK35),%Inh (STK36),%Inh (STK39),%Inh (SYK),%Inh (SgK110),%Inh (TAK1),%Inh (TAOK1),%Inh (TAOK2),%Inh (TAOK3),%Inh (TBK1),%Inh (TEC)
Cc1ccc2c(-c3ccnc(Nc4ccc(C(F)(F)F)cc4)n3)cnn2n1 [GW819776],0%,0%,0%,28%,14%,0%,26%,48%,52%,0%,9%,6%,42%,20%,2%,1%,23%,0%,48%,9%
CSc1nccc(-c2c(-c3ccc(F)cc3)ncn2CCCN2CCOCC2)n1.Cl [SB-217146],0%,1%,10%,35%,0%,0%,0%,0%,0%,0%,0%,0%,5%,3%,3%,0%,45%,6%,33%,2%
COc1cccc(OC)c1C(=O)Nc1cccc(-c2nn3ccccc3c2-c2ccnc(Nc3cccc(F)c3)n2)c1 [GSK361065],91.2%,0%,21%,0%,28%,0%,4%,29%,26%,0%,92%,11%,3%,16%,16%,62%,15%,60%,61%,26%
O=C1NCCc2[nH]c(-c3ccncc3)cc21,87%,12%,6%,0%,0%,0%,4%,33%,–,68%,6%,23%,11%,0%,23%,96.9%,16%,41%,20%,0%
c1ccc(Oc2ccc(Nc3ccnc4ccc(-c5ccccn5)cc34)cc2)cc1 [GW407034],0%,0%,17%,94.9%,0%,0%,17%,0%,0%,31%,0%,15%,1%,27%,0%,0%,24%,0%,18%,78%
COC(=O)Nc1nc2cc(Oc3ccc(NC(=O)Nc4cc(C(F)(F)F)ccc4Cl)cc3)ccc2[nH]1.Cl [GW697465],0%,0%,1%,0%,41%,32%,3%,0%,57%,0%,0%,13%,24%,0%,62%,0%,0%,0%,0%,15%
Cn1ccc2ncnc(Oc3ccc(NC(=O)Nc4ccnc(C(F)(F)F)c4)c(Cl)c3)c21,0%,0%,13%,0%,49%,0%,0%,0%,0%,15%,0%,0%,0%,47%,2%,0%,0%,0%,0%,0%
O=C(NCC1CC1)c1ccc(-c2cc(C(=O)NC3CC3)ccc2F)cc1 [GW810445],0%,0%,9%,2%,0%,0%,0%,4%,0%,0%,0%,15%,17%,51%,4%,0%,0%,0%,26%,2%
CN(c1ccc2c(c1)nc(NCc1ccc(F)cc1)n2C)c1ccnc(Nc2ccc(CS(C)(=O)=O)cc2)n1.Cl [GW813244],0%,0%,64%,56%,41%,0%,67%,46%,0%,15%,7%,0%,73%,8%,19%,0%,61%,3%,54%,25%
Cn1ccc2ncnc(Oc3ccc(NC(=O)Nc4cccc(C(F)(F)F)c4)c(F)c3)c21,0%,0%,2%,0%,23%,49%,23%,0%,64%,4%,0%,3%,43%,0%,31%,0%,38%,0%,51%,5%
CNC(=O)c1ccccc1Nc1nc(Nc2cccc(CS(C)(=O)=O)c2)ncc1C.O=CO [GSK1520489],99%,0%,100%,95.1%,95.4%,24%,75%,99.3%,93.2%,34%,65%,15%,70%,100%,96%,72%,15%,52%,44%,99.9%
O=c1[nH]cc(-c2ccc(O)cc2)c2sc(-c3ccncc3)cc12 [GSK1033723],8%,0%,0%,0%,21%,5%,0%,22%,0%,0%,26%,6%,26%,0%,11%,14%,0%,0%,19%,0%
CCNCC(Cc1ccccc1)NC(=O)c1cc(Br)c(-c2ccnc3[nH]ccc23)s1.Cl.Cl (centres unmarked) [GSK1383280],93.1%,0%,14%,0%,56%,0%,0%,51%,95.9%,0%,0%,0%,0%,79%,19%,54%,0%,15%,26%,0%
CC(C(=O)NC1CCN(c2ccnc(Nc3ccc(F)cc3)n2)C1)c1ccc(Cl)cc1 (centres unmarked) [GSK1379713],0%,0%,0%,0%,20%,0%,18%,0%,5%,0%,0%,0%,30%,13%,0%,0%,0%,0%,0%,0%
Cc1cccc(-c2nc(Nc3ccncc3)c3sccc3n2)n1 [GW869641],29%,25%,12%,21%,7%,0%,24%,16%,27%,1%,24%,0%,20%,15%,44%,45%,7%,38%,31%,0%
C[C@@H]1CCN(C(=O)N2CCCC2)C[C@@H]1N(C)c1ncnc2[nH]ccc12,61%,18%,0%,0%,8%,3%,14%,0%,0%,0%,7%,0%,21%,73%,43%,0%,0%,0%,64%,0%
Cl.c1ccc(Oc2ccc(Nc3ccnc4cc(-c5ccc(CN6CCNCC6)o5)ccc34)cc2)nc1 [GW567142],14%,0%,34%,89%,0%,7%,0%,0%,24%,57%,0%,1%,0%,0%,3%,0%,0%,0%,25%,26%

SMILES,%Inh (SNARK),%Inh (SNRK),%Inh (SRC),%Inh (SRMS),%Inh (SRPK1),%Inh (SRPK2),%Inh (SRPK3),%Inh (STK16),%Inh (STK33),%Inh (STK35),%Inh (STK36),%Inh (STK39),%Inh (SYK),%Inh (SgK110),%Inh (TAK1),%Inh (TAOK1),%Inh (TAOK2),%Inh (TAOK3),%Inh (TBK1),%Inh (TEC)
CCN1CCN(CCCC(=O)Nc2n[nH]c3nc(-c4ccc(O)cc4)c(Br)cc23)CC1 [SB-731579],0%,0%,0%,0%,0%,0%,13%,2%,0%,0%,0%,0%,0%,0%,11%,53%,65%,66%,0%,0%
CC(=O)c1c(-c2ccncc2)[nH]c(-c2ccncc2)c1C [GW493036],0%,0%,0%,0%,24%,16%,0%,28%,0%,0%,10%,20%,24%,0%,19%,63%,0%,0%,0%,0%
O=C(Nc1n[nH]c2cc(-c3ccco3)ccc12)C1CC1 [SB-737447],11%,9%,0%,3%,62%,0%,66%,49%,0%,0%,0%,5%,19%,0%,11%,65%,5%,12%,25%,2%
COc1cc2nccc(Nc3ccc(Oc4ccccc4)cc3)c2cc1OC.Cl [GI261656],0%,0%,47%,99.9%,31%,21%,0%,0%,0%,24%,0%,1%,0%,0%,0%,0%,0%,0%,13%,92.8%
Cn1ccc2ncnc(Oc3ccc(NC(=O)Nc4cc(C(C)(C)C)on4)c(Cl)c3)c21,0%,13%,44%,0%,80%,0%,0%,2%,64%,30%,0%,23%,0%,27%,81%,0%,0%,0%,28%,9%
N#Cc1cccc(C(=O)NC2CCN(c3ccnc(Nc4ccc(F)cc4)n3)C2)c1 (centres unmarked) [GSK1379708],0%,0%,5%,0%,40%,0%,0%,12%,0%,0%,0%,0%,27%,5%,0%,0%,0%,0%,0%,0%
CCCC(=O)Nc1n[nH]c2ncccc12 [SB-601436],0%,0%,0%,4%,16%,0%,10%,3%,0%,0%,4%,0%,8%,0%,0%,2%,3%,0%,0%,0%
Cl.Nc1n[nH]c2cc(-c3ccccn3)ccc12 [GSK2189892],18%,0%,0%,0%,0%,0%,0%,22%,0%,0%,0%,0%,7%,0%,2%,0%,0%,0%,6%,0%
CC(C)c1nc(-c2cccc(NS(=O)(=O)c3ccccc3)c2)c(-c2ccnc(Nc3ccc4c(c3)CN(C)CC4)n2)s1 [GSK1649598],35%,1%,100%,99.5%,49%,0%,0%,28%,94.8%,63%,100%,85%,0%,0%,51%,97.2%,98.5%,97.8%,40%,94.2%
C[C@@H](Oc1cc(-n2cnc3cc(-c4cnn(C)c4)ccc32)sc1C(N)=O)c1ccccc1Cl [GSK580432],98.4%,0%,84%,0%,98.2%,42%,85%,51%,0%,3%,0%,10%,92.3%,0%,0%,0%,0%,0%,0%,0%
CCn1c(-c2nonc2N)nc2cncc(Br)c21 [SB-738004],31%,0%,0%,0%,0%,36%,0%,27%,13%,0%,0%,21%,8%,0%,68%,46%,1%,1%,16%,0%
CN1CCN(CCCNc2nccc(-c3c(-c4ccc(F)cc4)nn4cc(C(N)=O)ccc34)n2)CC1 [GW622475],14%,0%,19%,0%,43%,0%,1%,25%,26%,0%,98.9%,23%,11%,7%,29%,13%,0%,10%,0%,8%
Nc1nccc(-c2ccc3c(N)n[nH]c3c2)n1 [GSK1034945],35%,0%,0%,0%,67%,0%,55%,29%,0%,0%,0%,1%,0%,0%,8%,62%,0%,0%,20%,13%
CC(=O)Nc1ccc(-c2cc3ncnc(SCC(=O)O)c3s2)cc1,15%,0%,11%,13%,0%,0%,13%,32%,0%,20%,1%,0%,1%,0%,17%,0%,0%,0%,15%,0%
C[C@@H]1CNc2c(sc3ccc4nc(-c5ccncc5)ccc4c23)C(=O)N1,53%,11%,1%,0%,23%,0%,31%,13%,60%,0%,6%,0%,11%,0%,62%,75%,0%,0%,9%,0%
Cc1n[nH]c2cc(Nc3ccnc(Nc4cccc(CN5CCOCC5)c4)n3)ccc12 [GW682569],25%,0%,77%,0%,92.2%,13%,65%,90.8%,0%,0%,9%,16%,34%,0%,57%,0%,0%,0%,63%,0%
